High-throughput results from PubChem BioAssay.
This is one part of a sample in which hits are shown more often than they occur.
DT40 TDP1 no CPT – qHTS for Inhibitors of human tyrosyl-DNA phosphodiesterase 1 (TDP1): qHTS in cells in absence of CPT. 15% of 420,000 active. DT40 Tdp1-/- hTDP1 cells, no CPT, ATP luminescence, 48 h. Potency, µM (series often up to 46.2 µM), without a hit: at the top dose activity change, negative = growth inhibition, most hits filed as inhibitors; also: potency is read from the fitted curve at half-maximal effect; nearly all actives have a fitted effect of over 55% in size
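No-CPT arm: Tdp1-/-;hTDP1 DT40 cells (400/well) plus compounds, incubated ≥48 hr at 37 °C. Readout CellTiter-Glo luminescence.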
12-LOX inh – Primary qHTS assay for inhibitors of human arachidonate 12S-lipoxygenase (ALOX12): Round 2; purified 12hLO, xylenol orange hydroperoxide absorbance; Polyunsaturated fatty acid lipoxygenase ALOX12 (Homo sapiens), P18054; 1.1% of 580,000 active; Potency, µM (top dose mostly 108 µM), for the others: at the highest dose activity change, negative = inhibition, actives largely listed as inhibitors; also: potency is read from the fitted curve at half-maximal effect
Target sequence (P18054 whole entry, looked up): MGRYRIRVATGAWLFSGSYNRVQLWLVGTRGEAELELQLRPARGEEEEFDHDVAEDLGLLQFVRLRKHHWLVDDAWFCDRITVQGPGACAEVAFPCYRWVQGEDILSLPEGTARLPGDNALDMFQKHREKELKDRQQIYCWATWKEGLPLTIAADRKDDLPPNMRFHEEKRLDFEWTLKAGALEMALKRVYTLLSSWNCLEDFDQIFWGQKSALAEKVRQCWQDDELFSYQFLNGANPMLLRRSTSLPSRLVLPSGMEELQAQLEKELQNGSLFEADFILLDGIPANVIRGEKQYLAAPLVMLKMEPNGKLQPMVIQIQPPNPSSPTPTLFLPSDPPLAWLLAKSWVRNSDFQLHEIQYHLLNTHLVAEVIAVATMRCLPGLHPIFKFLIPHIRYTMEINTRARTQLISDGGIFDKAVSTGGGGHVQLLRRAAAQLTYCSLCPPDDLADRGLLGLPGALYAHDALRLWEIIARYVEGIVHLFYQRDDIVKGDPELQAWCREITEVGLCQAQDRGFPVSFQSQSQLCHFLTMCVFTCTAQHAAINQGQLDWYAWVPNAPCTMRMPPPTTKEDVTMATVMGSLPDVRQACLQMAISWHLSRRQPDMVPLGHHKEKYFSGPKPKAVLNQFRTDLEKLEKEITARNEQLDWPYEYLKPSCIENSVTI
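Purified human 12hLO (150 nM final) in 25 mM Hepes, 0.01% Triton X-100, pH 7.0 was preincubated 15 min at room temperature with compound. Then 40 uM arachidonic acid was added, 30 min. Hydroperoxide was read by Fe-XO absorbance ratio 573/405 nm.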
HT1080-NT tox – qHTS for induction of synthetic lethality in tumor cells producing 2HG: qHTS for the HT-1080-NT fibrosarcoma cell line; AID 686970, 2013; Potency, µM (titrated, usually from 46.1 µM), for the others: top-dose activity, negative = less viability, most hits filed as cytotoxic; 1.6% of 360,000 active; HT-1080-NT fibrosarcoma viability, CellTiter-Glo ATP luminescence, 48 h;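 also: NT is the 2HG producing partner of a matched IDH1 knockdown line; potency is read from the fitted curve at half-maximal effect; 0% = DMSO-treated cells and -100% = media-only wells without cells; nearly all actives have a fitted effect of over 55% in size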
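Viability by CellTiter-Glo luminescence after 48 h compound exposure at 37C of HT-1080-NT cells (750/well, RPMI, 5% FBS). % activity scaled between DMSO wells and medium-only wells, then curve-fitted and categorized by curve class.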
IL1B secr inh – qHTS for Inhibitors of Inflammasome Signaling: IL-1-beta AlphaLISA Primary Screen; 4.7% of 360,000 active; THP-1 LPS/ATP IL-1B secretion, AlphaLISA, 16 h; hits give low values; activity change, % at 57.5 µM; in the data active = activity change below about -50%; inconclusive = mostly about -30% to -49%
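THP-1 cells pretreated 1 hr with compounds (up to 57.5 uM final), then stimulated with LPS (250 ng/mL final) plus ATP (1.25 mM final); secreted IL-1B measured by AlphaLISA after 16 hr, decreased signal indicating inhibition.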
DT40 TDP1 CPT – qHTS for Inhibitors of human tyrosyl-DNA phosphodiesterase 1 (TDP1): qHTS in cells in presence of CPT; chicken DT40 Tdp1-/-;hTDP1 cells + 20 nM CPT, ATP luminescence, 48 h; Potency, µM (titrated, usually from 46.2 µM), for inactives: at the top dose activity change, negative = growth inhibition, actives largely listed as inhibitors; 12% of 420,000 active; AID 686979, 2013; also: potency is read from the fitted curve at half-maximal effect; nearly all actives have a fitted effect of over 55% in size
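Chicken DT40 Tdp1-/- cells complemented with human TDP1, 400 cells/well, exposed to compounds plus 20 nM camptothecin for at least 48 h at 37 C; viability read as ATP content by CellTiter-Glo luminescence.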
HT1080 IDH1KD tx – qHTS for induction of synthetic lethality in tumor cells producing 2HG: qHTS for the HT-1080-IDH1KD cell line; AID 686971, 2013; 2% of 360,000 active; Potency, µM (top dose mostly 46.1 µM), without a hit: top-dose activity, negative = toxicity, most hits filed as cytotoxic; HT-1080 IDH1 knockdown viability, ATP luminescence, 48 h;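 also: potency is read from the fitted curve at half-maximal effect; 0% = DMSO wells and -100% = cell-free medium wells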
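Using the IDH1-knockdown HT-1080 line run in the same batch and compound series as the NT line, viability after 48 h at 37 °C was determined by CellTiter-Glo luminescence and expressed as % activity.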
Starred values were filed as active, the others as inactive; i = inactive; u = inconclusive; x = no result shown; [ ] = dose if it differs, or a comment. Unless noted, calls follow the shape of the dose curve; as a rule, active = well fitted curve in the direction sought with a large enough effect; inconclusive = small, poorly fitted or top-dose-only effect, or another doubt; inactive = no such curve, though single readings can be large; an effect the other way counts as inactive or inconclusive. Unless noted, % is scaled to controls: 0 for no effect and ±100 for the full control effect.

SMILES	DT40 TDP1 no CPT	12-LOX inh	HT1080-NT tox	IL1B secr inh	DT40 TDP1 CPT	HT1080 IDH1KD tx
COC(=O)[C@]12CCCCC=C1N(Cc1cccc3ccccc13)C(=O)[C@H](CC(=O)NCc1cccs1)C2	u	-55%	u	-60*	u	u
COc1cccc(-c2csc(N3CCN(C(=S)Nc4ccccc4)CC3)n2)c1	u	19%	22µM*	-9	u	0%[9.24 µM]
CC(C)(C)c1ccc(Cn2c(Cc3ccccc3)nc3ccccc32)cc1	6.5µM*	-18%	x	x	7.3µM*	x
O=C(NC(=S)Nc1ccc(Cl)cn1)C12CC3CC(CC(C3)C1)C2	u	u	7%	3	u	-1%
COc1ccc(OCCOCCN2CCN(C)CC2)cc1	-16%	u	1%	6	-1%	2%
Cc1cc(C)c2c(=O)n(CC(=O)NCCCN3CCOCC3)sc2n1	6.5µM*	x	4%	-97*	4.1µM*	-11%
CCOc1cccc(C(=O)NNC(=O)C2C3CCC(C3)C2C(=O)O)c1 (stereo not drawn)	x	4%	x	x	x	x
CCN(C(=O)C1CCC(CNS(=O)(=O)c2cccc3nsnc23)CC1)c1cccc(C)c1 (stereo not drawn)	21µM*	-19%	x	x	u	x
CSc1nc(N)nc2c1ncn2CC(=O)NCC(c1ccccc1)c1ccccc1	21µM*	75%	-2%	25	15µM*	-4%
Cc1ccc(NC2=C(Cl)C(=O)OC2OC(=O)c2ccccc2)c(C)c1 (stereo not drawn)	u	u	-20%	u	u	-2%
COc1ccc(C(=O)NCCc2ccc(F)cc2)cc1OC	-19%	3%	-2%	14	-1%	-3%
O=C(CC(SCCO)c1ccc(F)cc1)c1ccco1 (stereo not drawn)	16µM*	3%	1%	-27	18µM*	8%
COc1cccc(OCc2cc(C(=O)N(Cc3nccn3C)C(C)C)no2)c1	-5%	16%	1%	11	-8%	-4%
CCOc1ccc(/C=N/N=C/c2ccc(OCC)cc2)cc1	x	-18%	x	x	x	x
N=c1n(N)c2ccccc2n1CC(=O)c1ccc(Br)cc1	21µM*	0%	u	-94*	23µM*	u
CCN(CC)C(=O)C1CCC(CNS(=O)(=O)c2cccc3nsnc23)CC1 (stereo not drawn)	-2%	2%	-1%	20	1%	-1%
CCCCCC(=O)Nc1nc2c(s1)C[C@@H]1[C@](C)(CO)[C@H](O)CC[C@@]1(C)[C@@H]2CC(=O)NCCOC	x	2%	x	x	x	x
Cc1ccccc1C(=O)OCc1nc(N)c2ccccc2n1	x	33%	x	x	x	x
O=C(c1cnc(N2CCN(c3ncccn3)CC2)c2ccccc12)N1CCN(c2ncccn2)CC1	15µM*	9%	-17%	-54*	15µM*	-28%
O=[N+]([O-])c1ccc(CNc2cccc(F)c2)s1	-28%	u	-24%	-52*	5%	-4%
Brc1ccccc1Cn1c(-c2cscn2)nc2ccccc21	u	26%	-2%	-6	23µM*	u
COc1ccc(C)cc1NCc1ccc([N+](=O)[O-])cc1	-24%	4%	6%	6	0%	2%
Cc1ccc(-c2nnc(Nc3ccc(F)cc3)c3ccccc23)cc1S(=O)(=O)N1CCN(C)CC1	u	7%	x	x	u	x
